Molecules are shown by their SMILES. Unmarked numbers belong to inactive results. Inconclusive results are not listed. The source made the active and inactive calls. Unless noted, the call rests on the fitted dose curve.

A short description of assay [1]: Nuclear factor erythroid 2-related factor 2/antioxidant responsive element (Nrf2/ARE) small molecule agonists: qHTS cell viability counter screen in human keratinocytes (AID 1919968; active means well fitted curve in the direction sought with a large enough effect in the repeat runs; an effect the other way counts as inactive or inconclusive; further: nearly all actives have a fitted effect of over 55% in size). Put shortly:
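In human HaCaT keratinocytes stably expressing an ARE-driven luciferase, compound exposure lasted 23 h at 37 C under 5% CO2. Viable cells are quantified with a protease-based fluorogenic reagent (CellTiter-Fluor) read 1 h after addition.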
Background: Quantitative high-throughput screening tests each substance at several concentrations.

Assay [2] can be described thus: Nuclear factor erythroid 2-related factor 2/antioxidant responsive element (Nrf2/ARE) small molecule agonists: luciferase reporter gene qHTS assay in human keratinocytes (AID 1919969; further: nearly all actives have a fitted effect of over 35% in size). (In a reporter assay the amount or activity of a reporter protein is the signal.)
Assay [3] has as its target Gonadotropin-releasing hormone receptor (Homo sapiens) (UniProt P30968). The experiment in a line: Human gonadotropin-releasing hormone receptor (GnRHR) small molecule agonists, calcium flux assay in GnRHR-HEK293 cells (AID 1920063). Further: nearly all actives have a fitted effect of over 35% in size. A digest of the protocol:
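Intracellular calcium rise is the read-out: engineered human GnRHR HEK293 cells, dye-loaded, are exposed to DMSO-dissolved compounds and fluorescence at Ex/Em 480/540 is tracked for 3 min.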

For assay [4], the target named is KiSS-1 receptor (Homo sapiens) (UniProt Q969F8). The experiment in a line: Human kisspeptin (KISS1R) small molecule agonists, calcium flux assay in KISS1R-HEK293 cells (AID 1920064; active means well fitted curve in the direction sought with a large enough effect in the repeat runs; an effect the other way counts as inactive or inconclusive). A digest of the protocol:
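Concentration-response testing used 15 concentrations in triplicate on human KISS1R-expressing HEK293 cells. Calcium-dependent fluorescence (Ex/Em 480/540) was followed kinetically for 3 min after compound transfer.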
For orientation: Calcium flux is commonly read through the fluorescence of an indicator in the cells.

Assay [5] can be described thus: G protein-coupled receptor (GPCR) small molecule agonists, calcium flux assay: HEK293 wild type cell line counter screen (AID 1920065). Put shortly: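 Fluorescence intensity signals activation. After overnight (18 h) culture and a 1 h calcium dye load at 37 C, compounds are added by pin tool and the plate read at 480/540 nm for 3 min in 1 s steps.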
The nature of assay [6]: p53 small molecule agonists, cell-based qHTS assay with human liver microsomes: qHTS cell viability counter screen (AID 1963579). Further: nearly all actives have a fitted effect of over 45% in size. Put shortly:
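Metabolically activated exposure: compounds, human liver microsomes and NADPH (0.5 mg/mL final apiece) were added to p53RE-bla cells seeded 5 h earlier, left 16 h at 37 C, and then assessed for viability by CellTiter-Glo luminescence.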

A short description of assay [7]: p53 small molecule agonists, cell-based qHTS assay with rat liver microsomes: qHTS cell viability counter screen (AID 1963580). Further: nearly all actives have a fitted effect of over 45% in size. Put shortly: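 After the beta-lactamase ratio was read, CellTiter-Glo was added to the same wells and luminescence measured at 30 min; cells had been treated 16 h at 37 C with compounds, rat liver microsomes and NADPH (0.5 mg/mL final each).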

Assay [8] in a line: p53 small molecule agonists, cell-based qHTS assay: qHTS cell viability counter screen (AID 1963581). Further: nearly all actives have a fitted effect of over 45% in size. Put shortly: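 Luminescence from CellTiter-Glo, reflecting ATP content, serves as the cytotoxicity measure; it is taken after the 2 h reporter substrate step in HCT-116 p53RE-bla cells dosed for 16 h at 37 C.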
The nature of assay [9]: p53 small molecule agonists, cell-based qHTS assay (AID 1963582; active means well fitted activation curve with a large enough effect in the signal ratio in the repeat runs, not every such curve was filed as active; the % refers to the signal ratio). A digest of the protocol:
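After plating, p53RE-bla cells sat 5 h in the incubator; compounds or DMSO vehicle were pinned in; a 16 h incubation at 37 C followed; FRET substrate was added and, 2 h later at RT, fluorescence was measured.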

The target in assay [10] is 5-hydroxytryptamine receptor 2A (Homo sapiens) (UniProt P28223). In words: 5-hydroxytryptamine receptor 2A (HTR2A) small molecule agonists, cell-based qHTS assay (AID 1963587). Further: nearly all actives have a fitted effect of over 30% in size. A digest of the protocol:
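CHO cells stably expressing human HTR2A, plated 18 h, loaded with calcium dye 1 h at 37 C. Agonist mode: compounds added and intracellular calcium fluorescence recorded kinetically for 2 min at 1 sec intervals.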

The target of assay [11] is Muscarinic acetylcholine receptor M1 (Homo sapiens) (UniProt P11229). The experiment in a line: Cholinergic receptor muscarinic 1 (CHRM1) small molecule antagonists, cell-based qHTS assay (AID 1963588). Further: nearly all actives have a fitted effect of over 40% in size. Further: potency means the concentration at half of the fitted maximal effect. Put shortly: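 Compounds were tested at 15 concentrations in three independent runs. Dye-loaded CHRM1-CHO cells were exposed 5 min at room temperature before stimulation by acetylcholine added at 50nM. Intracellular calcium was read kinetically on FDSS for 3 min.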
Chain of Muscarinic acetylcholine receptor M1 (Homo sapiens) (P11229 whole entry, looked up): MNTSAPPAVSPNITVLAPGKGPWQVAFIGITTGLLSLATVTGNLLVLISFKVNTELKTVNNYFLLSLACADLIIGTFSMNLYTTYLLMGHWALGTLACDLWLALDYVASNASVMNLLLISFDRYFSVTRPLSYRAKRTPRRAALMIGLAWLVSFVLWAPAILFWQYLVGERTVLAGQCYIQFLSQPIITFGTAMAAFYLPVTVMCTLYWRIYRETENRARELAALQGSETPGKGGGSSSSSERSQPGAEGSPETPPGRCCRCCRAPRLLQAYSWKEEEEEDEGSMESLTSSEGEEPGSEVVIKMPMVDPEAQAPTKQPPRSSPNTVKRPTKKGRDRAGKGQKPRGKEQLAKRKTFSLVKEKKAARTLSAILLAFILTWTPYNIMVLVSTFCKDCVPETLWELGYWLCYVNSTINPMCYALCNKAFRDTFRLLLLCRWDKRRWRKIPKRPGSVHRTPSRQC

Assay [12] shares this target. The experiment in a line: Cholinergic receptor muscarinic 1 (CHRM1) small molecule agonists, cell-based qHTS assay (AID 1963589). Further: nearly all actives have a fitted effect of over 35% in size. Put shortly: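 Fluorescent calcium dye reports M1 activation in stably transfected CHO cells. Compounds, 15 concentrations, added after 1 h dye loading at 37 C; kinetic reading at 1 sec intervals.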
Assay [13] is described as follows: cAMP Responsive Elements (CRE) small molecule agonists, cell-based qHTS assay (AID 1963590). A digest of the protocol:
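Compound exposure lasted 3 h at 37 C/5% CO2 in CRE-bla HEK 293T cells grown in assay medium with 10% dialyzed FBS and 25 mM HEPES. Reporter signal came from LiveBLAzer B/G FRET substrate, 2 h, room temperature.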

Assay [14] deals with Beta-2 adrenergic receptor (Homo sapiens) (UniProt P07550). The experiment in a line: Adrenergic beta2 receptor (ADRB2) small molecule antagonists, cell-based qHTS assay (AID 1963592). Further: series mostly up to about 92 µM; nearly all actives have a fitted effect of over 50% in size. Put shortly:
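Assay format: CHO-ADRB2 cells, 18-20hr seeding at 37C/5% CO2, then compound plus 1nM isoproterenol agonist mix for 0.5hr RT. Homogeneous time-resolved fluorescence cAMP detection after 1hr, expressed as 665/615 nm ratio.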

Assay [15] concerns the target D(2) dopamine receptor (Homo sapiens) (UniProt P14416). The experiment in a line: Dopamine D2 receptor (DRD2) small molecule antagonists, cell-based qHTS assay (AID 1963595; active means well fitted inhibition curve with a large enough effect in the signal ratio in the repeat runs, with a control signal flat; the % refers to the signal ratio). A digest of the protocol:
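HEK293 cells stably expressing DRD2 were preincubated with 0.1 mM Ro20-1724, then with compound for 10 min at room temperature. Cells were stimulated with 200 nM NKH477 plus 12 nM quinpirole for 30 min, and cAMP was read by HTRF.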

Assay [16] in a line: p53 small molecule agonists, cell-based qHTS assay with rat liver microsomes (AID 1963578). A digest of the protocol:
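Agonist mode in p53RE-bla reporter cells, with compounds co-incubated 16 h at 37 C alongside 0.5 mg/mL rat liver microsomes and 0.5 mg/mL NADPH (final), followed by a 2 h LiveBLAzer detection step.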

Assay [17] concerns the target 5-hydroxytryptamine receptor 2A (Homo sapiens) (UniProt P28223). In words: 5-hydroxytryptamine receptor 2A (HTR2A) small molecule antagonists, cell-based qHTS assay (AID 1963586). Further: nearly all actives have a fitted effect of over 45% in size. Further: potency means the concentration at half of the fitted maximal effect. Put shortly: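 CHO cells stably expressing human HTR2A were plated for 18 h at 37 C, then loaded with calcium dye for 1 h. Compounds were preincubated 5 min at room temperature before DOI (4 nM solution) was added. Kinetic fluorescence was read for 3 min.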

Assay [18] can be described thus: cAMP Responsive Elements (CRE) small molecule antagonists, cell-based qHTS assay (AID 1963591; active means well fitted inhibition curve with a large enough effect in the signal ratio in the repeat runs, not every such curve was filed as active; the % refers to the signal ratio). A digest of the protocol:
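Stimulation used NKH477 at a final 0.25 uM for 3 h in compound-treated CRE-bla HEK293T cells, seeded 18 h beforehand. Reporter activity was measured with LiveBLAzer B/G FRET substrate after 2 h at room temperature.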

Assay [19] deals with D(2) dopamine receptor (Homo sapiens) (UniProt P14416). In words: Dopamine D2 receptor (DRD2) small molecule agonists, cell-based qHTS assay (AID 1963594). Further: nearly all actives have a fitted effect of over 35% in size. Put shortly:
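HEK293 cells stably expressing human DRD2, pre-treated with PDE inhibitor Ro20-1724 (0.1 mM final) and compound 10 min at room temperature, then stimulated with NKH477 (200nM […]) for 30 min. cAMP read by HTRF (665/620 nm).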

For assay [20], the target named is Beta-2 adrenergic receptor (Homo sapiens) (UniProt P07550). The experiment in a line: Adrenergic beta2 receptor (ADRB2) small molecule agonists, cell-based qHTS assay (AID 1963593).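 Further: CHO cells stably overexpressing human ADRB2.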 A digest of the protocol: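 CHO cells stably over-expressing ADRB2 were plated overnight at 37C, then dosed with compounds plus a stimulation mix containing 100uM IBMX and 25uM Ro-20-1724 for 0.5hr at room temperature. cAMP was measured by HTRF competition, 1hr.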
Chain of Beta-2 adrenergic receptor (Homo sapiens) (P07550 whole entry, looked up): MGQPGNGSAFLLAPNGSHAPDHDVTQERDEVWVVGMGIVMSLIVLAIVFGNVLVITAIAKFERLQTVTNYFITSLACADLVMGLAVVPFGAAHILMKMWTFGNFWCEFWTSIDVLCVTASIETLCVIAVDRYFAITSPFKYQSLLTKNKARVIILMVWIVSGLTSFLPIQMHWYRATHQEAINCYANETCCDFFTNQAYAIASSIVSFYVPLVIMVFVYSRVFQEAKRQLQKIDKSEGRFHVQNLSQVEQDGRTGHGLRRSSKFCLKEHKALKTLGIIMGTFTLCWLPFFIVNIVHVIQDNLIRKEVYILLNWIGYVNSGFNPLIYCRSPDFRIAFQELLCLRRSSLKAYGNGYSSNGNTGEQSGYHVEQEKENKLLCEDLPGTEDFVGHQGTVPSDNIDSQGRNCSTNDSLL

Chain of Gonadotropin-releasing hormone receptor (Homo sapiens) (P30968 whole entry, looked up): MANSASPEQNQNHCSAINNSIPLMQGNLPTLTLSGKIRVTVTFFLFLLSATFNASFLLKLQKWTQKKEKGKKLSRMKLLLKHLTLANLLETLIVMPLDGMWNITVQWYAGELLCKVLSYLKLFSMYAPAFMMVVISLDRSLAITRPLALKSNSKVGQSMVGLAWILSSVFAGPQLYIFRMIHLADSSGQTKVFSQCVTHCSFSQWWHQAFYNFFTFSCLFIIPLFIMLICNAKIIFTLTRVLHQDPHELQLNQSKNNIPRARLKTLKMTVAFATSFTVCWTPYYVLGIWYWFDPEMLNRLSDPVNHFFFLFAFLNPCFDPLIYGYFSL
Chain of KiSS-1 receptor (Homo sapiens) (Q969F8 whole entry, looked up): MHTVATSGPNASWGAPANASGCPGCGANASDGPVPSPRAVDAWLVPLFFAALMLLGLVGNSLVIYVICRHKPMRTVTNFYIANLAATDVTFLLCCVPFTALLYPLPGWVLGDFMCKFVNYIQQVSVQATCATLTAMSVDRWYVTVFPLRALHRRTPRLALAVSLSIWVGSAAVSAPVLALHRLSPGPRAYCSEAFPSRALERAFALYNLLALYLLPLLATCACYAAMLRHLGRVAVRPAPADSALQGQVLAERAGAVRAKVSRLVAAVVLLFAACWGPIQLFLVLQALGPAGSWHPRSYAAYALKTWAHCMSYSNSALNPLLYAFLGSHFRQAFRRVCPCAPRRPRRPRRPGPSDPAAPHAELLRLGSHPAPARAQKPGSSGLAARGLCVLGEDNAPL
Chain of 5-hydroxytryptamine receptor 2A (Homo sapiens) (P28223 whole entry, looked up): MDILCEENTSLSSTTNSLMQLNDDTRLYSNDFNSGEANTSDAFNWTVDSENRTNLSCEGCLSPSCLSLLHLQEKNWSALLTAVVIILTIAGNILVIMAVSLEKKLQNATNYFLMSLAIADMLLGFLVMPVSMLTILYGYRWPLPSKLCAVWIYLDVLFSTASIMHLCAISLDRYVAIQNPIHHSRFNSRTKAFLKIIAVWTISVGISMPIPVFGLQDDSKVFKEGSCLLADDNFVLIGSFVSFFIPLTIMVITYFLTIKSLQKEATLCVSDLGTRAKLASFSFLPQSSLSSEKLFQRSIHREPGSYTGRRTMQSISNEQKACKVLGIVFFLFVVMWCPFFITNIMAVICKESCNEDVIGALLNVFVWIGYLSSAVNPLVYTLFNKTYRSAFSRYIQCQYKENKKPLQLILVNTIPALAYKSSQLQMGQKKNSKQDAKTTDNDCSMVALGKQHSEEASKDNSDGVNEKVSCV
Chain of D(2) dopamine receptor (Homo sapiens) (P14416 whole entry, looked up): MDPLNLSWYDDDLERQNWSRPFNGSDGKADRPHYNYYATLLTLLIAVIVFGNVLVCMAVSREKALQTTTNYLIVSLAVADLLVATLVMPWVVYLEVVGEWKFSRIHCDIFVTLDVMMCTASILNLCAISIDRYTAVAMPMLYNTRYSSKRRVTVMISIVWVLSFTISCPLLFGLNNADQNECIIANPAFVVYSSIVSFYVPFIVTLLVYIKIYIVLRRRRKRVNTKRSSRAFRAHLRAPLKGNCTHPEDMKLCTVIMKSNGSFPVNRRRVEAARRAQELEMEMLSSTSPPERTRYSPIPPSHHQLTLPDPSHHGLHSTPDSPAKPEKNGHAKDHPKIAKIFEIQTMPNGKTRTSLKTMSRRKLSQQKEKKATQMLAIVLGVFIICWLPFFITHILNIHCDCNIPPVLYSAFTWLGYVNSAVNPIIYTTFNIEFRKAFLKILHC

`COc1cc(C(=O)OCCCN2CCCN(CCCOC(=O)c3cc(OC)c(OC)c(OC)c3)CC2)cc(OC)c1OC`: the Potency result in [1], in [2], in assay [3], in assay [4], in [5] and in [6] was “inactive” each time. Also, the Potency result in assay [7], in assay [8], in [9], in [10], in assay [12] and in assay [13] was “inactive” each time. For the same molecule, the Potency result in assay [14] and in [15] was “inactive” throughout. The Potency in assay [11] was 7.29 µM (active).
With `COc1cccc(N(C)C(=S)Oc2ccc3c(c2)CCCC3)n1`, the Potency result in assay [1], in assay [2], in assay [3], in [4], in assay [5] and in [16] was “inactive” in each case. Also, the Potency result in assay [7], in assay [8], in assay [10], in [11], in assay [12] and in [13] was “inactive” throughout. The Potency entry in [18], in [14] and in assay [19] was “inactive” in each case. Besides, in assay [17], the Potency was 5.79 µM (active).
Consider `CCn1ccc(NS(=O)(=O)c2ccc(N)cc2)nc1=O`, for which the Potency entry in assay [1], in assay [2], in assay [3], in [4], in assay [5] and in assay [16] was “inactive” each time. Also, the Potency result in assay [7], in [8], in [9], in [10], in assay [12] and in [13] was “inactive” in each case. Besides, the Potency entry in [18], in assay [14] and in assay [15] was “inactive” in each case.
On to `OCCCCCO`, for which the Potency entry in [1], in [2], in assay [3], in assay [4], in assay [5] and in assay [16] was “inactive” throughout. Moreover, the Potency result in [7], in [8], in assay [9], in assay [17], in [10] and in [11] was “inactive” each time. The Potency result in assay [12], in [13], in assay [18], in assay [14], in assay [20] and in assay [15] was “inactive” in each case.
On to `CC(=O)c1ccc[nH]1`, for which the Potency result in assay [1], in assay [2], in assay [3], in assay [4], in [5] and in [16] was “inactive” throughout. Further, the Potency entry in [6], in assay [9], in assay [17], in assay [10], in assay [11] and in [12] was “inactive” in each case. Moreover, the Potency entry in [13], in assay [18], in assay [14] and in assay [20] was “inactive” in each case.
In the case of `c1ccc2c(c1)CCCC2C1=NCCN1` (centres undefined), the Potency result in assay [1], in [2], in assay [3], in assay [4], in [5] and in [6] was “inactive” in each case. Besides, the Potency entry in assay [7], in [8], in assay [17], in assay [10], in assay [11] and in assay [12] was “inactive” throughout. The Potency result in assay [13], in assay [18], in assay [14], in assay [20] and in assay [19] was “inactive” throughout.
As for `CC(C)(C)C(=O)c1ccccc1`, the Potency result in [1], in assay [2], in assay [3], in [4], in assay [5] and in assay [6] was “inactive” in each case. The Potency entry in assay [7], in assay [8], in assay [9], in assay [17], in assay [10] and in [11] was “inactive” each time. Besides, the Potency result in [12], in assay [18], in [14], in [19] and in [15] was “inactive” in each case.

The values are drawn from PubChem BioAssay (Tox21).
